ALR inh: blocks human ALR sulfhydryl oxidase activity. AID 485317. purified ALR, DTT oxidation, H2O2 HRP-luminol luminescence. inhibition, % (no concentration beside the values). 3.8% of 290,000 active;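 active means mean replicate inhibition above about 79%, with every replicate also reaching it, limit read from the data; inconclusive means only one of the two criteria met; inactive means mean below limit and not every replicate reaching it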
Target sequence (P55789 whole entry, looked up): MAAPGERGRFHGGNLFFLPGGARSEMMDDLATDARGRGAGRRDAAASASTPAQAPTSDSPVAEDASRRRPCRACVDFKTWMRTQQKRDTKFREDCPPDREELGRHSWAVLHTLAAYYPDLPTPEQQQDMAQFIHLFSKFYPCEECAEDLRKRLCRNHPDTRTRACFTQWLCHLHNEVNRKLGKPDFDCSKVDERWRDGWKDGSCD
Efflux pump mplx: inhibitors of Candida antifungal efflux pumps expressed in yeast | 0.44% of 330,000 active | inhibition, % at 10 µM | S. cerevisiae Candida pump triplex, Nile Red efflux;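 active means plate passing quality check with inhibition over a set limit, or well fluorescence over plate mean plus 4 SD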;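 further: Nile Red retained in pooled yeast measured as flow cytometry median fluorescence; 0% = buffer negative control and 100% = Enniatin B positive control; higher means more Nile Red kept so more efflux inhibition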
GRK2 aptamer HTS: inhibitors of human GRK2 displacing RNA aptamer | bead flow cytometry, FAM-aptamer displacement from GRK2 | P25098 | 0.59% of 330,000 active | inhibition of aptamer binding, % at 10 µM;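 active means inhibition of aptamer binding above 40%, roughly 3 SD of noise, on plates passing a quality check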;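 further: median bead fluorescence of bound FAM aptamer so fluorescent compounds give negative values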
Rtt109 HAT inh: inhibitors of Candida albicans Rtt109/Vps75 histone acetyltransferase; Q5AAJ8; purified Rtt109/Vps75, ThioGlo CoA-SH fluorescence, 4 h; inhibition, % at 34.9 µM; 0.16% of 330,000 active; AID 540336;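 active means inhibition of at least 50% in every replicate; inconclusive means best replicate reaches 50% inhibition but some replicates fall short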
Rce1 inhib: inhibitors of yeast Ras-converting enzyme; Q03530; AID 2563; calls only; 0.27% of 290,000 active; yeast membranes, quenched prenylated peptide cleavage fluorescence;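 active means fall in fluorescence gain of 50% or more versus controls, with final raw signal at or below 3038400; inconclusive means same 50% fall but final raw signal above 3038400; inactive means fall in fluorescence gain under 50%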;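 further: plate controls were neutral control wells for no effect and wells lacking membranes for full effect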
HDAC3 inhib: blocks human histone deacetylase 3 | inhibition, % at 8.3 µM | recombinant HDAC3, fluorogenic peptide/trypsin coupled, fluorescence | O15379 | 0.15% of 320,000 active | AID 2718; in the data active means inhibition above about 26%, passing the limit was not always enough; inconclusive means no clear call, values can overlap the other calls
Target sequence (O15379 whole entry, looked up): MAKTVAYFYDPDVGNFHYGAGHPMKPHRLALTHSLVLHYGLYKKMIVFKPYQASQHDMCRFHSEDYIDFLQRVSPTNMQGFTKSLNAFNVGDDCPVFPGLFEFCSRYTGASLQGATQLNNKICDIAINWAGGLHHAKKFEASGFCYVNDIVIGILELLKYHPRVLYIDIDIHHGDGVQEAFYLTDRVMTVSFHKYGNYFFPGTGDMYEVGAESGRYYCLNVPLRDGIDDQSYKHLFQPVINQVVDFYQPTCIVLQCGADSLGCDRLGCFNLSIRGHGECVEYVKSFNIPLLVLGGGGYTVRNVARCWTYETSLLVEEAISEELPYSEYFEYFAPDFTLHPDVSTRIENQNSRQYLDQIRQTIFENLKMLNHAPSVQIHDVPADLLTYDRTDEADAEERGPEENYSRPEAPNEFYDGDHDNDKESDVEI
Yeast cmpd fluor: flagged as fluorescent in efflux inhibitor counter-screen. shares compounds with Efflux pump mplx. S. cerevisiae AD/pABC3, compound fluorescence, flow cytometry. fluorescence ratio to DMSO, % at 10 µM. 4% of 1,700 active. AID 588517;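 active means fluorescence ratio to DMSO above its plate's cutoff, the plate mean ratio plus 5 SD, cut at about 210% in these data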;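 further: unstained yeast with no Nile Red so the signal is compound autofluorescence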
CaMdr1 efflux inh: blocks the Candida albicans Mdr1 efflux pump in yeast. shares compounds with Efflux pump mplx. 1% of 1,700 active. inhibition, % at 10 µM. AID 588518. S. cerevisiae AD/CaMDR1, Nile Red efflux, flow cytometry; in the data active means inhibition above about 26%;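 further: 0% = DMSO vehicle and 100% = reference inhibitor; higher means more Nile Red retained so more efflux inhibition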
CaCdr2 efflux inh: blocks the Candida albicans Cdr2 efflux pump in yeast. shares compounds with Efflux pump mplx. S. cerevisiae AD/CaCDR2, Nile Red retention, flow cytometry. Nile Red retention ratio vs DMSO, % at 10 µM. 4% of 1,700 active. AID 588520; in the data active means Nile Red retention ratio vs DMSO above about 190%;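 further: higher ratio means more blocking of Cdr2 efflux of the dye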
Cdr1 pump inh: blocks the Candida albicans Cdr1 efflux pump in yeast; shares compounds with Efflux pump mplx; S. cerevisiae AD/CaCDR1, Nile Red efflux, flow cytometry; inhibition, % at 10 µM; 1% of 1,700 active; AID 588522;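 active means inhibition above the screen-wide mean plus twice its standard deviation, cut at about 32% in these data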
GRK2 inh confirm: human GRK2 inhibition confirmation, cherry pick 1 | 4% of 2,000 active | aptamer displacement, % at 10 µM | AID 504451 | bead-bound GRK2, FAM-aptamer displacement, flow cytometry | shares compounds with GRK2 aptamer HTS;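 active means aptamer displacement above 40%, near three times the noise of non-fluorescent compounds, on plates passing quality checks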;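 further: negative values mostly reflect intrinsic compound fluorescence rather than true enhancement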
FAM quench CP1: quenches fluorescent RNA aptamer, GRK2 hit artifact; shares compounds with GRK2 aptamer HTS; Carboxyfluorescein RNA aptamer on beads, flow cytometry quenching; active compounds read low; fluorescence response (% of DMSO), % at 10 µM; 2,000 tested, under 10 active; AID 504580;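 active means compounds that quench the bead-bound fluorescent RNA probe, cutting fluorescence to under half of the solvent control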;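 further: counterscreen run without GRK2 so only probe quenching by compound is measured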
* marks the source's active call; other numbers are inactive results. In the library only some 4.5% were active in any assay of this set; here they are far more common.

Screening CCCN(C(=O)c1ccc(N2CCCC2=O)cc1)c1c(N)n(Cc2ccccc2)c(=O)[nH]c1=O returned ALR inh -17, Efflux pump mplx 0, GRK2 aptamer HTS 4, Rtt109 HAT inh -25, Rce1 inhib inactive, HDAC3 inhib 1, GRK2 inh confirm -8 and FAM quench CP1 101.
C[C@@H](NC(=O)c1[nH]cnc1C(=O)Nc1ccccc1)c1ccccc1 was read as ALR inh -4, Efflux pump mplx 0, GRK2 aptamer HTS 1, Rtt109 HAT inh -7 and HDAC3 inhib 4.
Screening COc1ccc(CC(=O)O/N=C(\N)c2ccccc2)cc1OC returned ALR inh -4, Efflux pump mplx 0, GRK2 aptamer HTS 0, Rtt109 HAT inh -8, Rce1 inhib inactive, HDAC3 inhib -7, Yeast cmpd fluor 108, CaMdr1 efflux inh 0, CaCdr2 efflux inh 97 and Cdr1 pump inh 0.
Screening CCc1nnc(NS(=O)(=O)c2ccc(NC(=S)NC(=O)/C=C/c3ccccc3)cc2)s1 returned ALR inh 10, Efflux pump mplx 5.8*, GRK2 aptamer HTS 0, Rtt109 HAT inh -34, Rce1 inhib inactive, HDAC3 inhib 11, Yeast cmpd fluor 113, CaMdr1 efflux inh 0, CaCdr2 efflux inh 123 and Cdr1 pump inh 0.
For Nc1nonc1-n1nnc(C(=O)N/N=C/c2ccc(O)cc2)c1COc1ccc(F)cc1 the results were ALR inh -5, Efflux pump mplx 0, GRK2 aptamer HTS 0, Rtt109 HAT inh 11, Rce1 inhib inactive, HDAC3 inhib 11, Yeast cmpd fluor 95, CaMdr1 efflux inh 0, CaCdr2 efflux inh 97 and Cdr1 pump inh 0.
For COC(=O)c1ccc(C2/C(=C(\O)c3cccc(OC)c3)C(=O)C(=O)N2CCCN2CCOCC2)cc1 (centres undefined) the results were ALR inh -2, Efflux pump mplx 9.7*, GRK2 aptamer HTS 0, Rtt109 HAT inh 8, Rce1 inhib inactive, HDAC3 inhib -8, Yeast cmpd fluor 116, CaMdr1 efflux inh 0, CaCdr2 efflux inh 96 and Cdr1 pump inh 0.
Screening CN(Cc1ccccc1)C(=O)c1[nH]cnc1C(=O)Nc1cccc(Cl)c1 returned ALR inh 6, Efflux pump mplx 0, GRK2 aptamer HTS 0, Rtt109 HAT inh -11, HDAC3 inhib -1, GRK2 inh confirm 1 and FAM quench CP1 102.
Screening Cc1sc2ncnc(SCC(=O)c3ccc4c(c3)OCCO4)c2c1-c1ccccc1 returned ALR inh -19, Efflux pump mplx 0, GRK2 aptamer HTS 0, Rtt109 HAT inh -5, Rce1 inhib inactive and HDAC3 inhib 7.
Screening Cc1cc(C)n2nc(C(=O)OCC(=O)N3C(C)CCCC3C)nc2n1 (centres undefined) returned ALR inh -6, Efflux pump mplx 0, GRK2 aptamer HTS 3, Rtt109 HAT inh 2, Rce1 inhib inactive and HDAC3 inhib 7.
Screening COc1ccc(-c2cc(C(=O)Nc3ccc(C)c(N)c3)c3ccccc3n2)cc1 returned ALR inh -9, Efflux pump mplx 0.5*, GRK2 aptamer HTS 2, Rtt109 HAT inh 4, Rce1 inhib inactive, HDAC3 inhib 1, Yeast cmpd fluor 107, CaMdr1 efflux inh 0, CaCdr2 efflux inh 103 and Cdr1 pump inh 0.
Screening N#Cc1ccc(OCC(=O)N2CCN(c3ccc(C(F)(F)F)cn3)CC2)cc1 returned ALR inh 1, Efflux pump mplx 0.8*, GRK2 aptamer HTS 0, Rtt109 HAT inh 0, HDAC3 inhib 3, Yeast cmpd fluor 109, CaMdr1 efflux inh 0, CaCdr2 efflux inh 108 and Cdr1 pump inh 0.
O=C(O)c1c2c(nc3ccccc13)/C(=C/c1ccc(OC(F)F)cc1)CCC2 was read as ALR inh -4, Efflux pump mplx 0, GRK2 aptamer HTS 0, Rtt109 HAT inh 13, Rce1 inhib inactive and HDAC3 inhib 2.
O=C(O)Cc1ccc(NC(=O)c2ccc(NC(=O)c3ccco3)cc2)cc1 was read as ALR inh 2, Efflux pump mplx 11*, GRK2 aptamer HTS 48*, Rtt109 HAT inh 2, Rce1 inhib inactive, HDAC3 inhib -3, Yeast cmpd fluor 107, CaMdr1 efflux inh 0, CaCdr2 efflux inh 100, Cdr1 pump inh 0, GRK2 inh confirm 1 and FAM quench CP1 98.
COc1ccc(C)cc1NC(=O)CN1C(=O)COc2ccc(S(=O)(=O)N3CCC(C)CC3)cc21 was read as ALR inh 1, Efflux pump mplx 0, GRK2 aptamer HTS 0, Rtt109 HAT inh -7, Rce1 inhib inactive and HDAC3 inhib 0.
Cc1ccc(S(=O)(=O)NN2C(=O)/C(=C/c3cccc(F)c3)SC2=S)cc1 was read as ALR inh 51, Efflux pump mplx 0, GRK2 aptamer HTS 1, Rtt109 HAT inh 7, Rce1 inhib inactive and HDAC3 inhib 13.
Screening CCN1/C(=C/c2ccc3cc(C)ccc3[n+]2CC)Sc2ccccc21 returned ALR inh 22, Efflux pump mplx 3.0*, GRK2 aptamer HTS 55*, Rtt109 HAT inh inconclusive, Rce1 inhib inactive, HDAC3 inhib 19, CaMdr1 efflux inh 5, CaCdr2 efflux inh 143, Cdr1 pump inh 2, GRK2 inh confirm 29 and FAM quench CP1 180.
COc1ccc(NC(=O)CSc2nnc(Cc3cccs3)n2-c2ccc(C)cc2)cc1 was read as ALR inh -9, Efflux pump mplx 0, GRK2 aptamer HTS 0, Rtt109 HAT inh 20, HDAC3 inhib 3, Yeast cmpd fluor 97, CaMdr1 efflux inh 0, CaCdr2 efflux inh 97 and Cdr1 pump inh 0.
`O=C(NCc1ccco1)c1cccc(NC(=O)c2ccccc2)c1` gave ALR inh -12, Efflux pump mplx 0, GRK2 aptamer HTS 0, Rtt109 HAT inh -1, Rce1 inhib inactive, HDAC3 inhib 2, GRK2 inh confirm -3 and FAM quench CP1 106.
Screening COc1ccccc1OCC(=O)NNC(=O)CCCC(=O)NNC(=O)COc1ccccc1OC returned ALR inh 1, Efflux pump mplx 0, GRK2 aptamer HTS 2, Rtt109 HAT inh -4, Rce1 inhib inactive and HDAC3 inhib 2.
